Key:
Assay type in all cases: functional
[1] = target: Solute carrier family 2, facilitated glucose transporter member 1 (Homo sapiens) (UniProt P11166); experiment: ST_JUDE_LEISH: Cytotoxicity at 2uM final concentration against transgenic Leishmania Mexicana promastigotes LmGLUT1 that are glucose transport deficient and complemented with the human glucose transporter GLUT1. Activity is measured by DNA content using SYBR green in vitro
[2] = target: Hexose transporter 1 (Plasmodium falciparum) (UniProt O97467); experiment: ST_JUDE_LEISH: Cytotoxicity at 2uM final concentration against transgenic Leishmania Mexicana promastigotes LmPfHT that are glucose transport deficient and complemented with the Plasmodium falciparum hexose transporter. Activity is measured by DNA content using SYBR green in vitro
[3] = target: Glucose transporter (Leishmania mexicana) (UniProt O61059); experiment: ST_JUDE_LEISH: Cytotoxicity at 2uM final concentration against transgenic Leishmania Mexicana promastigotes LmGT2 that are glucose transport deficient and complemented with the L. Mexicana glucose transporter 2. Activity is measured by DNA content using SYBR green in vitro

Sequence of Solute carrier family 2, facilitated glucose transporter member 1 (Homo sapiens) (P11166 whole entry): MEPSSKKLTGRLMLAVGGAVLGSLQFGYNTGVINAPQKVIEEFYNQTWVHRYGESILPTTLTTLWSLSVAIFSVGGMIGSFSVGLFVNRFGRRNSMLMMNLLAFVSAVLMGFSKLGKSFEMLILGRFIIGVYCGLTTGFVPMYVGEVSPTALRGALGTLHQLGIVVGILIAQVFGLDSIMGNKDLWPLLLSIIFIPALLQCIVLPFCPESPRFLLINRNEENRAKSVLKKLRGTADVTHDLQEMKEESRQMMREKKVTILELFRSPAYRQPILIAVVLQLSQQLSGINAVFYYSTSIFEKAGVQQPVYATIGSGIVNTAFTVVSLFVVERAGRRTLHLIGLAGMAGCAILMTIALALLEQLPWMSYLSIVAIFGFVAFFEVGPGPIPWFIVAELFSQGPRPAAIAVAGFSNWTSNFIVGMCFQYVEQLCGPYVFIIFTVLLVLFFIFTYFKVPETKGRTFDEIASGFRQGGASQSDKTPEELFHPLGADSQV

Structure (SMILES)	inhibition [1] [%]	inhibition [2] [%]	inhibition [3] [%]
COc1ccc2c(c1)CCN(CCN1CCC(CNC(=O)c3ccc(-c4ccc(C#N)cc4)cc3)CC1)C2	-0.11	1.19	2.22
Cc1onc(-c2ccccc2Cl)c1C(=O)Nc1cc(Cl)c(Cl)cc1Cl	3.43	5.64	4.95
N=c1n(CCN2CCCCC2)c2ccccc2n1CC(O)c1cccc(Br)c1 (stereo unspecified)	3.65	4.03	3.65
COc1ccc(Cl)cc1NC(=O)Nc1ccc2c(c1)CCN(C1CCC1)CC2	2.26	0.44	1.36
CCOc1cc(C(=O)NC2CCN(Cc3ccccc3)CC2)ccc1-c1nc2cc(Cl)ccc2[nH]1	4.1	5.59	3.09
N#Cc1ccc(C(=O)Nc2ccc(-c3cccc(CN4CCCC4)c3)cc2)cc1	4.22	1.49	-0.82
COc1ccc(CNCc2ccccc2)cc1-c1ccc(OC)c(S(=O)(=O)NCCN2CCCC2)c1	-0.27	-0.09	3.45
O=C(Nc1ccc(Cl)cc1)N(CC1CC2CCC(C1)N2Cc1ccc(C(F)(F)F)cc1)c1ccc(N2CCOCC2)c(F)c1 (stereo unspecified)	6.73	5.58	8.78
CN(C)Cc1ccc(-c2cc3c(Nc4ccc(OCc5cccc(F)c5)c(Cl)c4)ncnc3s2)[nH]1	2.15	2.19	2.33
Cc1ccc(Nc2cc(C)nn2-c2nc(C)cc(O)n2)cc1	75.4	73.6	67.6
O=C(NCCCN1CCC(NC(=O)c2ccc(-c3cccnc3)cc2)CC1)c1ccc(Cl)c(Cl)c1	2.51	1.38	1.63
Cc1cc(C)c2ncc(C(=O)O)c(O)c2c1	2.75	3.7	3.9

— ChEMBL document CHEMBL3433997, “St. Jude Leishmania screening dataset” (2016)
